From PubChem BioAssay (NCI) come the findings set out here.

This is part of a sample that, as a whole, favours compounds with a hit. Of some 83,000 tested, about 20% had one in any assay.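 Testing used 96-well plates and a 48-hour single-concentration exposure. Example: -40 means 40% of the starting cells died.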 Unmarked numbers belong to inactive results. Activity calls are given as the source filed them. How the source made its calls: active means growth percent below 10; inactive means the rest.

This assay concerns HL-60(TB) leukemia. Description: NCI-60 one-dose screen, 48 h (100 = growth as untreated, 0 = no growth, -100 = all killed). Particulars: 10 µM unless noted.
`Nc1c(-c2nc3ccccc3c(=O)[nH]2)nnn1-c1ccc(Cl)cc1`: the growth was 94%.

With `COc1cc(C(=O)/C=C/c2cccc(Nc3ccnc4cc(Cl)ccc34)c2)cc(OC)c1OC`, the growth is 5.47% (active).

Consider `C=C(C)[C@@H]1CC[C@]2(C(=O)NNC(=O)c3cccnc3)CC[C@]3(C)[C@H](CC[C@@H]4[C@@]5(C)CCCNC(C)(C)[C@@H]5CC[C@]43C)[C@@H]12`, for which the growth was 66.9%.

Consider `CC(=O)Oc1csc(N(C(C)=O)c2cccc(C(F)(F)F)c2)n1`, for which the growth is 107%.

Consider `COc1cc(NCCCN(CC(C)C)CC(C)C)c2ncccc2c1`, for which the growth is 89.8%.

Turning to `O=C1C=CC(=O)N1c1ccccc1N1C(=O)C=CC1=O`, the growth is 31.7%.

Turning to `COc1ccc(C2=NC(=O)NC2c2ccc(OC)cc2)cc1` (stereo not given), the growth was 61.2%.

On to `COc1ccc(/C=N/c2cc(C(C)(C)C)nn2-c2ccccc2)cc1`, for which the growth is 88.3%.

`CC(C)(C)n1cc(-c2ccnc(NCCCNS(=O)(=O)c3ccc(Cl)cc3)c2)c(-c2cccc(O)c2)n1`: the growth was -46.1% (active).

Turning to `CN(C)C/C=C/C(=O)Nc1cc2c(Nc3ccc(F)c(Cl)c3F)ncnc2cc1OCCOC(F)F`, the growth was 13.2%.

For the molecule `COc1ccc(-c2ccc(-c3ccc(-c4ccc(C(=N)N)cc4)s3)s2)cc1OC`, the growth was 99.1%.

Consider `CC(C)c1[nH]nc2c(NCc3ccc(-c4ccccn4)cc3)nc(SCCN)nc12`, for which the growth was -24.4% (active).

For the molecule `Cn1c2ccccc2c2c3[nH][nH]c(=O)c3c3c4ccccc4[nH]c3c21`, the growth is 4.77% (active).

As for `CC(=O)Nc1cccc(-c2ccc3c(c2)NC(=O)/C3=C\c2ccc[nH]2)c1`, the growth is 20.2%.

As for `CSc1ncc2ncn(C3OC(CO)C(O)C3O)c2n1` (stereo not given), the growth was 114%.

With `O=C(NCc1ccccc1)C1CN(c2ccc(Cl)cc2)N(c2ccc(Cl)cc2)C1=O` (stereo not given), the growth is 81.7%.

In the case of `CC1(C)OCC(COC(c2ccccc2)(c2ccccc2)c2ccccc2)O1` (stereo not given), the growth was 99.9%.

Take `O=S(=O)(Nc1ccc(I)cc1F)c1ccc(-c2cnc(C3CC3)o2)cc1`: the growth was 17.1%.

For the molecule `CC(C)OC(=O)c1cc(NC(=S)OC(C)C)ccc1Cl`, the growth was 86.2%.

With `COc1ccc2nc3cc(Cl)ccc3c(Nc3ccc(N(C)C)cc3)c2c1`, the growth was 90%.

Consider `O=c1onc(-c2ccccc2)c2ccccc12`, for which the growth is 86.8%.

For `CC/C=C\C[C@H](O)C/C=C1/C(=O)C=C[C@@]1(C)C/C=C\CCCC(=O)OC`, the growth is 98.9%.

Consider `CC1=C2[C@@H](CC1)[C@]1(C)O[C@@](C3CCNCC3)(C[C@H]1OC(=O)CO)[C@H]2OC(=O)/C=C/c1ccccc1`, for which the growth was 97.1%.

For `NC(=O)c1c(NC(=O)c2ccccc2)sc2c1CCC(=O)C2`, the growth was -6.87% (active).

Regarding `COc1ncc(-c2ccc3ncnc(Nc4cccc(Cl)c4)c3c2)cc1NS(=O)(=O)CCN1CCOCC1`, the growth was 23.9%.

In the case of `C=C1C(=O)O[C@H]2[C@H]1CC/C(COC(=O)CCCCCCCCC(=O)OC/C1=C/CC[C@@]3(C)O[C@H]3[C@H]3OC(=O)C(=C)[C@@H]3CC1)=C\CC[C@@]1(C)O[C@@H]21`, the growth was -32.8% (active).

As for `Nc1ccc(C2=NN(c3ccccc3)C(c3ccc(Cl)cc3)C2)cc1` (stereo not given), the growth is 59.6%.

Consider `CCOC(=O)c1c(Cl)c2c(n1Cc1cc(OC)cc(OC)c1)-c1oncc1CCC2`, for which the growth is 0.728% (active).

For the molecule `COc1ccc(/C=N/NC(=O)CN2CCN(c3cc4c(cc3F)c(=O)c(C(=O)O)cn4C3CC3)CC2)cc1O`, the growth was 92%.

With `O=C1c2ccc3c4c(ccc(c24)C(=O)N1CCCNCc1ccccc1F)C(=O)N(CCCNCc1ccccc1F)C3=O`, the growth is -59% (active).

Turning to `Nc1nnc(C(=O)c2cnc3n(c2=O)CCCCC3)s1`, the growth is 110%.

Regarding `Cc1c(C)c(C)c([N+](=O)[O-])c([N+](=O)[O-])c1C`, the growth was 109%.

As for `Cc1ccc(NC(=O)c2nc(S(C)=O)oc2-c2ccc(F)cc2)cc1Nc1nccc(-c2cccnc2)n1` (stereo not given), the growth was 47.3%.

On to `O=c1c2cc(F)ccc2sc2c(N3CCNCC3)nc3ccc(F)cc3c12`, for which the growth was 3.71% (active).

As to `CCc1nc2cc(F)c(/C=C/C(=O)NO)cc2c(=O)n1CCc1ccccc1`, the growth is 0.13% (active).

As to `O=C(CCCCCCN1CC(=O)N2[C@@H](c3ccc(Cl)cc3)c3[nH]c4ccccc4c3C[C@H]2C1=O)NO`, the growth was 46.8%.

Consider `COc1ccc(CCN2CCC(Nc3nc4ccccc4n3Cc3ccc(F)cc3)CC2)cc1`, for which the growth was -53.5% (active).

Turning to `CCOC(=O)c1cnc2ccc(OC)cc2c1Nc1cccc(S(=O)(=O)NC)c1`, the growth is 109%.

Regarding `CN1/C(=C/C=C/c2n(Cc3ccc4ccccc4c3)c(Cl)c(Cl)[n+]2Cc2ccc3ccccc3c2)Oc2ccccc21`, the growth was 98.9%.

Turning to `CCCCCCCCn1cc(C2=C(c3coc4ccc(OC)cc34)C(=O)NC2=O)c2ccccc21`, the growth was 133%.
